Assay results: ChEMBL document CHEMBL3988442, “University of Dundee, Small-Polar-MMV Screening Library” (2021)
Hit rate of the full screen: of about 48,000 compounds, about 13,000 (27%) showed an effect of 50% or more. Some of the results follow.

System: Wolbachia pipientis
Assay: Anti-Wolbachia Cell-Based Screen
Assay type: functional
Parameters: scale not given: in the data most compounds retested in dose-response had high values
Details: 5 µM

SMILES	Percent Effect
CC1CN(C(=O)CCc2cc(Br)cs2)CCO1 (centres undefined)	-0.4778%
Fc1ccccc1CN1C[C@@H](OCc2ccncc2)[C@H]2OCCC[C@H]21.O=C(O)C(F)(F)F.O=C(O)C(F)(F)F	11.15%
Cc1cc(-c2cnc(NC3CCCC3)nc2-c2ccco2)on1	111.9%
CCC1(CC)C(=O)NC(=O)N=C1Nc1ccc(C)cc1	121.1%
O=C(NC[C@H]1C[C@@H]2CN(C(=O)c3ccno3)C[C@@H]2O1)C1CCC1	2.338%
CCc1nc(CN2CCN(C(=O)CCc3ccccc3)CC2)cs1	19.11%
COC(=O)CNCC1(O)CCCN(Cc2cccc(F)c2F)C1=O (centres undefined)	2.816%
Cc1cnn(C2CN(CC(=O)NCCc3ccccc3)C2)c1	-5.59%
O=C1N(C2CCCCC2)CCCC12CCN(S(=O)(=O)c1cccnc1)C2 (centres undefined)	14.14%
CCC1CN(C)c2ccccc2CN1C(=O)c1c[nH]c(=O)cc1C (centres undefined)	123.4%
CC(C)N1CCC(C(=O)N2CCN(c3cccc(C(=O)O)c3)CC2)CC1	106.6%
Cn1cc(CNC2CCc3c(ccc(=O)n3Cc3cccnc3)C2)cn1.O=C(O)C(F)(F)F.O=C(O)C(F)(F)F (centres undefined)	105.5%
CN(C)C(=O)CCS(=O)(=O)Cc1cc(Cl)c2c(c1)OCCO2	3.114%
CC[C@H]1N(Cc2ccco2)CCC[C@]12CCC(=O)N2C	102.2%
CC(=O)N[C@@H](C)C(=O)NCc1cccnc1Oc1ccccc1F	-9.866%
CCN1CCC(NC(=O)Cn2cc(C)c3ccccc32)CC1	-38.76%
O=C(NCC1CCCO1)c1nc2c(s1)CCCN2Cc1ccccc1 (centres undefined)	98.1%
CN1CC(Nc2nc3c(cnn3-c3ccccc3)c(=O)[nH]2)CCC1=O (centres undefined)	9.222%
CCc1nc2c(N3CCC4(CC3)CNC(=O)C4)ncnc2o1	4.745%
COC(=O)NCC(=O)N1CCC(c2nc3cc(F)ccc3[nH]2)CC1	-27.28%
CCOc1ccccc1Oc1ccc(CN)cn1	5.762%
CCc1ncc(C(=O)N(CCOC)Cc2nccs2)cn1	-17.92%
CNS(=O)(=O)c1ccccc1N1CCN(C(C)C(=O)OC)CC1 (centres undefined)	-10.15%
Cc1ccc(F)cc1NC(=O)CCn1cncn1	-7.237%

SMILES	Percent Effect
CC(C)(C)C(O)CN1CCN(Cc2cccc(C#N)c2)CC1 (centres undefined)	-1.667%
CCc1cnc(CNC(=O)N2CCCC(C(=O)NC)C2)s1 (centres undefined)	-0.4435%
CO[C@H]1COC[C@@H]1NC(=O)C1(Oc2ccc(Cl)cc2)CCNCC1	6.112%
C[C@@H]1CN(CC(C)(C)N2CCOCC2)CC[C@@]1(O)C1CCOCC1	4.466%
Nc1c(N2CCOCC2)ncnc1N1CCOCC1	121.8%
CS(=O)(=O)N1CC[C@@H]2[C@@H](CCC(=O)N2CCC2=CCCCC2)C1	-15.08%
COc1ncccc1CN1CCc2[nH]cnc2C1CCSC (centres undefined)	-5.01%
Cc1ncccc1Oc1nccnc1C1CCN(C(C)C)CC1	-4.012%
CN1CC(=O)N(c2ccccc2)Cc2c(NC3CC3)ncnc21	112.7%
COC[C@@H]1CC[C@H]2[C@H](CCN2S(=O)(=O)Cc2ccccc2)O1	24.17%
Cc1cc(C)cc(-c2cc(C3CCOC3)c(C#N)c(N)n2)c1 (centres undefined)	8.915%
Cc1cnn(CCNCc2nnc(-c3ccc(F)cc3)o2)c1	123.4%
COc1ccsc1C(=O)NCCNc1ccccc1	-8.97%
O=C(Cc1ccc2c(c1)OCO2)N[C@@H]1CCNC[C@H]1O	-5.906%
Cc1ccccc1CN1C[C@@H]2CC[C@H](C1)N(CC1CCC1)C2=O	-3.68%
CC(=O)NCc1nnc2n1CCN(c1ncnc3c1CCC3)CC2	-4.362%
CC(C(=O)NCC1CCCCC1)S(=O)(=O)Cc1csc(-c2cccs2)n1 (centres undefined)	-22.28%
COc1c(Br)cccc1CCNC(=O)c1ccon1	-9.617%
Cn1cccc1C(=O)NCc1cnc2n1CCN(c1ccccn1)C2	-1.189%
Cc1nc2n(n1)CC(NCc1nc(-c3cccs3)no1)CC2 (centres undefined)	-19.82%
Cn1cc(C2CC(=O)NC23CCN(c2ncc(F)cn2)CC3)cn1 (centres undefined)	-28.26%
O=C(CC1=CCCCC1)NCc1ccnc(OC2CCOCC2)c1	4.75%
CCCN(Cc1ccc(C(=O)NCC2COCCO2)c(=O)[nH]1)C1CC1 (centres undefined)	2.285%
CCC(Nc1nc(C(F)(F)F)nc2ccccc12)C(=O)O (centres undefined)	14.92%

SMILES	Percent Effect
CC(NC(=O)c1cccs1)C(=O)NCc1ccccc1CN1CCCC1 (centres undefined)	1.8%
CC(C)C(=O)N1CCN(S(C)(=O)=O)CC2(CC(=O)N(C)C2)C1 (centres undefined)	4.406%
CN1CCC(CNC(=O)c2cccc(C(F)(F)F)c2)c2ccccc21 (centres undefined)	-15.52%
CCn1cnnc1CNC(=O)N1CCN(Cc2ccco2)CC1	145.2%
O=C(c1cccc2c1OCO2)N1CCCC(n2ccnc2)C1 (centres undefined)	115.9%
CN(C)c1cc(C(=O)N2CCCC2c2cnn(C)c2)ccn1 (centres undefined)	118.6%
CCN(C)C1COC2(CCN(C(=O)c3ccc4[nH]ccc4c3)CC2)C1 (centres undefined)	-14.16%
CCS(=O)(=O)c1ccc(N2CCC(NC(=O)C(C)SC)CC2)cc1 (centres undefined)	6.219%
Cc1cccc(C(=O)N2CCCN(Cc3cscn3)CC2)c1	101.4%
CCn1nnc2c1C(COC)CN(Cc1cccs1)C2.O=C(O)C(F)(F)F (centres undefined)	-4.503%
Cc1cnn(C2CCCN(C(=O)c3ccnc(N(C)C)c3)C2)c1 (centres undefined)	7.39%
Cn1ccc(C(=O)NC2CCC23CCN(Cc2ccc(F)cc2)CC3)c1.O=C(O)C(F)(F)F (centres undefined)	104.6%
COc1ncc(-c2nccn2C(C)CCn2cccn2)cn1 (centres undefined)	-0.87%
CN1CCC(NC(=O)[C@H]2CC[C@@H]3[C@@H](CCN3c3ncccn3)O2)CC1.O=C(O)C(F)(F)F.O=C(O)C(F)(F)F	7.6%
NC(=O)Cn1ccc(NC(=O)C2(c3ccc(F)cc3)CC2)n1	-13.95%
O=C(NCC1CC1)Nc1cccc(N2CCN(CC3CC3)CC2)c1	0.3476%
CCn1c(C2CCCN(C(=O)c3ccc[nH]3)C2)nn(CCN(C)C)c1=O (centres undefined)	-8.209%
COCCN(CCOC)S(=O)(=O)N(C)Cc1ccncc1	7.861%
CCc1noc(CN(C)CCC(=O)Nc2ccccc2C#N)n1	9.134%
N#Cc1cccc(S(=O)(=O)N(CC2CCC2)c2cn[nH]c2)c1	-4.525%
Cc1cc(C)nc(NC2CCOC3(CCCC3)C2)n1 (centres undefined)	-13.03%
Cc1nn(C)c(N2CCOCC2)c1CNCC1CCS(=O)(=O)C1 (centres undefined)	-15.3%
CCCc1nc(C)c(C(=O)NC2CCN(c3ncccn3)CC2)s1	-4.746%
CCN(C(C)=O)C1CCN(c2nccc(C3CCCC3)n2)C1 (centres undefined)	3.77%

SMILES	Percent Effect
Cc1ccc(N(C)C2CCN(C(=O)CCc3ccco3)CC2)nn1	-5.46%
CC(=O)N1CCC2(CC1)COCCN2CCN(C)C.O=C(O)C(F)(F)F.O=C(O)C(F)(F)F	6.129%
CN(C)S(=O)(=O)N1CCC(c2ccnc(Nc3ccccn3)n2)C1 (centres undefined)	92.82%
COc1cccc(-c2cc(C(=O)Nc3nc[nH]n3)[nH]n2)c1	131.8%
CC(C)(CNC(=O)OC(C)(C)C)NC(=O)C1CC(=O)N(C2CC2)C1 (centres undefined)	10.96%
CCN(CC(=O)NC)C(=O)Cc1csc(C(C)C)n1	-3.04%
COCC1CN(S(=O)(=O)c2cccc(F)c2)Cc2nccn2C1 (centres undefined)	114.5%
CCN(CC)c1ncc2c(O)nc(C3CCNCC3)cc2n1	97.4%
O=C1CN(C(=O)c2cc(Cl)ccc2F)c2ccccc2N1	1.511%
Cc1ccc(OCC(=O)Nc2ncccc2OC(F)F)cc1	-8.184%
CCCN(CCC)CCNc1c(-c2ccccc2)c(=O)c1=O	97.32%
O=C(O)c1cc(-c2ccncc2)cc(S(=O)(=O)N2CCSCC2)c1	-4.815%
CC(=O)N1CCCN(C(=O)c2csc(-c3ccc(C)cc3C)n2)CC1	-4.506%
Cc1ncc(-c2ccnc(NC3CC3)n2)c(-c2cccnc2)n1	88.62%
O=C(CCc1cscn1)NS(=O)(=O)c1ccc2ccccc2c1	3.955%
O=C1N[C@@H]2CCN(C(=O)N3CCOCC3)[C@@H]2C(=O)N1Cc1ccccc1	7.346%
O=C(c1ccncc1)N1CCc2[nH]nc(Nc3ccccc3)c2C1	110.2%
CCCc1cnc(C)nc1N1CCC2(CC1)CNC(=O)O2	7.463%
CCc1nc(CN(C(C)=O)C2CCN(CCc3cccs3)C2)no1 (centres undefined)	109.6%
CN(C)CCn1ccnc1C1CCN(C(=O)CCc2ccncc2)CC1	-7.346%
CC(CN1CCOCC1)NCC1CCN(c2cnn(C)c(=O)c2)CC1 (centres undefined)	-0.8467%
O=C(O)C(F)(F)F.c1ccc(N2CCC3(CCCN(c4ncccn4)C3)C2)nc1 (centres undefined)	93.44%
